Data reported in PubChem BioAssay AID1159580 (chemical genetic matrix, 2015).
Out of some 5,500 compounds screened, about 2,000 (36%) were called active. Roughly 18% stayed inconclusive and do not appear here. Cut-off read from the data, not from the text of the source: active = normalized growth mostly below about 0.91 (no sharp cut-off); inconclusive = no clear call, values can overlap the other calls; inactive = mostly above about 0.92. The list shows a part of the results.

Experiment: chemical genetic growth profiling, strain panel (AID 1159580);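 note: tested at 20 µM; growth read once vehicle control cultures reached saturation at 30 °C; 1 = growth at the plate median or of vehicle wells; lower values mean less growth of the strain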
Details: S. cerevisiae deletion strains, growth OD

Measured: normalized growth

O=C(Nc1ccc(C(=O)O)c(O)c1)c1ccccc1
inactive: locus YAL021C, strain ccr4, active compounds read low 0.968 | locus YAL026C, strain drs2, active compounds read low 0.982 | locus YAL030W, strain snc1, active compounds read low 0.952 | locus YBL061C, strain skt5, active compounds read low 0.977 | locus YBR009C, strain hhf1, active compounds read low 0.97 | locus YBR023C, strain chs3, active compounds read low 0.991 | locus YBR171W, strain sec66, active compounds read low 0.968 | locus YBR231C, strain swc5, active compounds read low 0.972 | locus YBR279W, strain paf1, active compounds read low 0.989 | locus YCL011C, strain gbp2, active compounds read low 0.979 | locus YCL016C, strain dcc1, active compounds read low 0.979 | locus YCL061C, strain MRC1, active compounds read low 0.989 | locus YCL069W, strain vba3, active compounds read low 0.987 | locus YCR088W, strain abp1, active compounds read low 0.987 | locus YDL005C, strain med2, active compounds read low 0.978 | locus YDL040C, strain nat1, active compounds read low 0.976 | locus YDR001C, strain nth1, active compounds read low 0.964 | locus YDR069C, strain doa4, active compounds read low 0.974 | locus YDR137W, strain rgp1, active compounds read low 0.916 | locus YDR159W, strain sac3, active compounds read low 0.985 | locus YDR195W, strain ref2 0.952 | locus YDR297W, strain sur2, active compounds read low 0.976 | locus YDR334W, strain swr1, active compounds read low 0.942 | locus YDR335W, strain msn5, active compounds read low 0.972 | locus YDR392W, strain spt3, active compounds read low 0.986 | locus YEL003W, strain gim4, active compounds read low 0.974 | locus YEL037C, strain rad23, active compounds read low 0.992 | locus YEL061C, strain CIN8 (second series), active compounds read low 0.976 | locus YER015W, strain faa2, active compounds read low 0.968 | locus YER016W, strain bim1, active compounds read low 0.979 | locus YER111C, strain swi4, active compounds read low 0.992 | locus YER155C, strain BEM2 (second series), active compounds read low 0.967 | locus YFR010W, strain ubp6, active compounds read low 0.963 | locus YGL167C, strain pmr1, active compounds read low 0.989 | locus YGL173C, strain kem1, active compounds read low 0.967 | locus YGL227W, strain vid30, active compounds read low 0.974 | locus YGL240W, strain doc1, active compounds read low 0.977 | locus YGL253W, strain hxk2, active compounds read low 0.986 | locus YHR013C, strain ard1, active compounds read low 0.962 | locus YHR027C, strain rpn1, active compounds read low 0.964 | locus YHR030C, strain SLT2, active compounds read low 0.937 | locus YHR079C, strain IRE1, active compounds read low 0.939 | locus YHR142W, strain chs7, active compounds read low 0.968 | locus YJL092W, strain hpr5, active compounds read low 0.999 | locus YJL095W, strain BCK1 (second series), active compounds read low 0.981 | locus YJL095W, strain BCK1, active compounds read low 0.976 | locus YJL115W, strain asf1, active compounds read low 0.974 | locus YJL129C, strain trk1, active compounds read low 0.999 | locus YJL154C, strain vps35, active compounds read low 0.965 | locus YJL164C, strain tpk1, active compounds read low 0.983 | locus YJL166W, strain qcr8, active compounds read low 0.973 | locus YJL187C, strain SWE1, active compounds read low 0.984 | locus YJR066W, strain TOR1, active compounds read low 0.908 | locus YKL160W, strain elf1, active compounds read low 0.981 | locus YKR026C, strain gcn3, active compounds read low 0.99 | locus YKR091W, strain srl3, active compounds read low 0.984 | locus YLL001W, strain dnm1, active compounds read low 0.983 | locus YLL026W, active compounds read low 0.958 | locus YLL041C, strain sdh2, active compounds read low 0.979 | locus YLR027C, strain aat2, active compounds read low 0.968 | locus YLR113W, strain HOG1, active compounds read low 0.974 | locus YLR221C, strain rsa3, active compounds read low 0.984 | locus YLR258W, strain gsy2, active compounds read low 0.987 | locus YLR262C, strain YPT6 (second series), active compounds read low 0.938 | locus YLR320W, strain mms22, active compounds read low 0.973 | locus YLR342W, strain FKS1, active compounds read low 0.978 | locus YLR357W, strain rsc2, active compounds read low 1 | locus YLR370C, strain arc18, active compounds read low 0.975 | locus YLR384C, strain iki3, active compounds read low 0.962 | locus YML120C, strain ndi1, active compounds read low 0.986 | locus YMR058W, strain fet3, active compounds read low 0.984 | locus YMR125W, strain sto1, active compounds read low 0.984 | locus YMR129W, active compounds read low 0.989 | locus YMR205C, strain PFK2, active compounds read low 0.969 | locus YMR231W, strain pep5, active compounds read low 0.984 | locus YNL071W, strain lat1, active compounds read low 0.978 | locus YNL183C, strain NPR1, active compounds read low 0.92 | locus YNL209W, strain ssb2, active compounds read low 0.957 | locus YNL248C, strain rpa49, active compounds read low 0.986 | locus YNL322C, strain KRE1 (second series), active compounds read low 0.97 | locus YNR049C, strain mso1, active compounds read low 0.967 | locus YOR001W, strain rrp6, active compounds read low 0.982 | locus YOR070C, strain gyp1, active compounds read low 0.976 | locus YOR080W, strain dia2, active compounds read low 0.975 | locus YOR083W, strain WHI5, active compounds read low 0.984 | locus YOR106W, strain vam3, active compounds read low 0.989 | locus YOR231W, strain MKK1, active compounds read low 0.941 | locus YOR265W, strain rbl2, active compounds read low 0.988 | locus YOR270C, strain vph1, active compounds read low 0.972 | locus YOR290C, strain snf2, active compounds read low 0.99 | locus YPL051W, strain arl3, active compounds read low 0.981 | locus YPL078C, strain atp4, active compounds read low 0.97 | locus YPL106C, strain sse1, active compounds read low 0.918 | locus YPL240C, strain hsp82, active compounds read low 0.982 | locus YPL256C, strain CLN2, active compounds read low 0.963
